Screen size: about 350,000 compounds; about 2,300 (0.66%) were called active. This is one part of a sample in which actives are shown more often than they occur. Unmarked numbers belong to inactive results.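 The calls were made as follows: active = mean inhibition of at least 50% after viability correction, with every replicate also passing that limit; inconclusive = mean reaches 50% but only one of two replicates passes; inactive = the rest.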
Experiment: EWS/Fli-driven NR0B1 reporter inhibitors, primary screen, A673 cells, NR0B1 luciferase, luminescence, MLPCN library (AID 651661);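 also: firefly luciferase signal divided by Alamar Blue viability fluorescence both relative to DMSO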
Conditions: viability-normalised, at 12.6 µM, active compounds read high

Row | SMILES | inhibition
1 | O=C(C[C@@H]1CC[C@H](NC(=O)C2CC2)[C@H](CO)O1)NCc1ccccc1Cl | -4.63%
2 | CCCC#Cc1ccc2c(c1)O[C@H](CN(C)C(=O)C1CCCCC1)[C@H](C)CN([C@H](C)CO)S2(=O)=O | 9.13%
3 | COc1ccc2c3c(n(C)c2c1)[C@H](CO)N(CC1CCOCC1)CC31CCN(C(C)=O)CC1 | 0.574%
4 | CCC(C)Cn1c(O)cc2nn(-c3nc4ccccc4s3)c(=O)c-2c1C (stereo not drawn) | 64.5% (active)
5 | CO[C@H]1CN(C)C(=O)c2cc(NC(=O)C3CC3)ccc2OC[C@@H](C)N(CCc2ccccc2)C[C@H]1C | -1.43%
6 | CCC(=O)N1C[C@H](C)[C@@H](OC)CN(C)C(=O)c2cc(NC(=O)c3cnccn3)ccc2OC[C@@H]1C | 2.51%
7 | O=C(C[C@H]1C[C@H]2c3cc(NC(=O)c4ccc5c(c4)OCO5)ccc3O[C@H]2[C@@H](CO)O1)NCc1cccc(F)c1 | -0.435%
8 | COc1ccc(Nc2ncnc3ccc(Br)cc23)c(OC)c1 | 72.3% (active)
9 | C[C@H](O)C#Cc1ccc2c(c1)O[C@H](CN(C)C(=O)C1CCCCC1)[C@@H](C)CN([C@H](C)CO)S2(=O)=O | 2.27%
10 | CCn1c(/C=N/NC(=O)c2ccc(OC)cc2)nc2ccccc21 | 75.2% (active)
11 | COC(=O)Cc1[nH]n(-c2nc3ccccc3s2)c(=O)c1C(C)=Nc1ccc(OC)cc1 | 67.1% (active)
12 | C[C@H](CO)N1C[C@H](C)[C@H](CN(C)Cc2ccc(C(=O)Nc3ccccc3N)cc2)Oc2ccc(NS(C)(=O)=O)cc2C1=O | 27%
13 | Cc1ccc(-c2nc3ccc(Br)cn3c2Cc2ccccc2C(F)(F)F)cc1 | -71.5%
14 | O=C(Nc1ccc(F)cc1)c1ccc(S(=O)(=O)NCc2cccnc2)cc1 | 14.9%
15 | COC(=O)C1=C(C)N(Cc2cccc(C(F)(F)F)c2)C(=NCc2ccccc2)NC1c1ccc(Cl)cc1 (stereo not drawn) | 36.5%
16 | CCOc1cc(/C=C(/C#N)c2ccc(Cl)cc2)cc(Cl)c1OCC(=O)O | 67.4% (active)
17 | O=C(c1cnccn1)N1CC(=O)N2[C@H](C1)[C@@H](c1ccc(C#CC3CCCCC3)cc1)[C@@H]2CO | -6.01%
18 | CCOc1ncccc1C(=O)Nc1ccc2c(c1)OCCO2 | -5.13%
19 | CO[C@H]1CN(C)C(=O)c2cc(NC(=O)c3cnccn3)ccc2OC[C@@H](C)N(CC2CC2)C[C@@H]1C | -6.87%
20 | CCS(=O)(=O)N1CCC2(CC1)CN[C@H](CO)c1c2c2ccc(OC)cc2n1C | 8.2%
21 | COC(=O)C[C@@H]1CC[C@@H]2[C@H](COc3ccc(NC(=O)c4cccc(F)c4)cc3C(=O)N2C)O1 | 61.7% (active)

Row | SMILES | inhibition
22 | COc1ccc(S(=O)(=O)N(C)C[C@H]2Oc3c(NS(=O)(=O)c4cccs4)cccc3C(=O)N([C@H](C)CO)C[C@@H]2C)cc1 | 0.582%
23 | O=C(CCc1ccccc1Cl)Nc1ccc(S(=O)(=O)Nc2nccs2)cc1 | 8.82%
24 | C[C@@H]1CCCCO[C@@H](CN(C)Cc2ccc(C(F)(F)F)cc2)[C@@H](C)CN([C@H](C)CO)C(=O)c2cc(NC(=O)Nc3ccccc3)ccc2O1 | -6.47%
25 | COCC(=O)N1CC(=O)N2[C@H](CO)[C@@H](c3ccc(C#CC4CCCC4)cc3)[C@H]2C1 | -0.851%
26 | CC(C)Cn1c(N)c(C(=O)COC(=O)CN2C(=O)C3CC=CCC3C2=O)c(=O)n(C)c1=O (stereo not drawn) | 10.8%
27 | CCCN1C[C@@H](C)[C@H](OC)CN(C)C(=O)c2cc(NC(=O)CC)ccc2OC[C@@H]1C | -0.843%
28 | CO[C@@H](CN(C)C(=O)Nc1ccc(F)cc1)[C@H](C)CN(Cc1ccccc1Cl)[C@@H](C)CO | 2.29%
29 | C[C@H]1CCCCO[C@H](CN(C)CC2CCCCC2)[C@@H](C)CN([C@@H](C)CO)C(=O)c2cc(NS(=O)(=O)c3ccc(Cl)cc3)ccc2O1 | 61.5% (active)
30 | CO[C@H]1CN(C)C(=O)c2ccc(NS(=O)(=O)c3ccccc3)cc2OC[C@H](C)N(Cc2nccs2)C[C@@H]1C | 3.5%
31 | CO[C@H]1CN(C)C(=O)c2ccc(NC(=O)NC(C)C)cc2OC[C@H](C)N(Cc2cncnc2)C[C@@H]1C | -9.44%
32 | C[C@H]1CN([C@@H](C)CO)S(=O)(=O)c2ccc(C3=CCCCC3)cc2O[C@@H]1CN(C)Cc1ccccc1 | 23.9%
33 | CC(C)(C)[S@](=O)N1Cc2cc(C(=O)N3CCCCC3)nc(-c3cccc(Br)c3)c2[C@@H]1CCO | 0.582%
34 | COc1cc(SC)ccc1C(=O)NNC(=O)C1COc2ccccc2O1 (stereo not drawn) | -2.85%
35 | CN(C)CC#Cc1ccc([C@@H]2[C@H](CO)N3CCCCN(C(=O)Nc4ccc(F)cc4)C[C@@H]23)cc1 | -2.85%
36 | C[C@H](CO)N1C[C@H](C)[C@@H](CN(C)Cc2ccc(Cl)c(Cl)c2)Oc2ccc(NC(=O)Nc3ccc(C(F)(F)F)cc3)cc2CC1=O | 72.5% (active)
37 | Cc1ccccc1S(=O)(=O)Nc1ccc2c(c1)C(=O)N(C)[C@@H]1CC[C@@H](CC(=O)O)O[C@@H]1CO2 | 2.06%
38 | COc1ccc(/C=C2/SC(=O)N(CCCCCC(=O)Nc3ccccc3C(=O)O)C2=S)cc1 | 55.1% (active)
39 | COC(=O)CC1=NN(c2ccccc2)C(=O)C1 | 2.41%
40 | COCC#Cc1ccc([C@H]2[C@H](CO)N3C(=O)CN(C(=O)Nc4ccccc4F)C[C@@H]23)cc1 | 2.04%
41 | Cc1cc(C(=O)Nc2ccc3c(c2)C(=O)N(C)[C@@H]2CC[C@@H](CC(=O)NC4CCCC4)O[C@@H]2CO3)no1 | 4.52%
42 | COc1ccc(S(=O)(=O)N(C)C[C@@H]2Oc3ccc(NC(=O)C4CC4)cc3CC(=O)N([C@@H](C)CO)C[C@H]2C)cc1 | -1.28%

Row | SMILES | inhibition
43 | O=C(C[C@H]1C=C[C@@H](NC(=O)NC2CCCCC2)[C@@H](CO)O1)NCc1ccc(Cl)cc1 | -5.17%
44 | COC(=O)C[C@@H]1C[C@H]2c3cc(NC(=O)Nc4ccc(F)cc4)ccc3O[C@H]2[C@@H](CO)O1 | 6.58%
45 | Cc1cc(C)cc(NS(=O)(=O)Cc2ccccc2)c1 | -2.06%
46 | CCc1nc2ccccc2c(C(=O)NCc2ccc(OC)cc2)c1C | 22.9%
47 | COc1ccccc1NC(=O)N1CC(=O)N2[C@H](C1)[C@H](c1ccc(C#Cc3ccccc3)cc1)[C@@H]2CO | 0.577%
48 | CC(C)NC(=O)Nc1ccc2c(c1)C(=O)N([C@@H](C)CO)C[C@H](C)[C@H](CN(C)C(=O)c1ccccc1)OCCCC[C@@H](C)O2 | 5.19%
49 | O=c1oc2ccccc2cc1-c1cn(-c2ccccc2)c(=S)[nH]1 | 67.6% (active)
50 | O=C(c1ccc(F)cc1)N1CC(=O)N2[C@H](C1)[C@@H](c1ccc(C#CC3CC3)cc1)[C@@H]2CO | -6.65%
51 | Brc1ccc2ncnc(NCc3cccnc3)c2c1 | -8.78%
52 | O=C(C[C@@H]1C[C@H]2c3cc(NC(=O)C4CCOCC4)ccc3O[C@H]2[C@@H](CO)O1)NCCN1CCCCC1 | -1.07%
53 | CC(C)(C)OC(=O)N(Cc1ccccc1)Cc1ccc(OCc2cccc(NC(=O)c3ccccc3)c2)cc1 | 11.8%
54 | COCC#Cc1ccc([C@@H]2[C@H](CO)N3C(=O)CN(C(=O)C4CCC4)C[C@@H]23)cc1 | -1.21%
55 | C[C@@H]1CN([C@@H](C)CO)C(=O)c2cc(-c3ccncc3)cnc2O[C@@H]1CN(C)C(=O)C1CCCCC1 | -4.18%
56 | Cc1noc(C)c1NC(=O)N(C)C[C@@H]1Oc2ccc(NC(=O)CCN3CCOCC3)cc2CC(=O)N([C@H](C)CO)C[C@@H]1C | -3.43%
57 | C[C@@H]1CCCCO[C@H](CN(C)CC2CCCCC2)[C@H](C)CN([C@H](C)CO)C(=O)c2cc(NS(=O)(=O)c3ccc(F)cc3)ccc2O1 | 24.8%
58 | COc1ccc(CN(C)C[C@@H]2OCCCC[C@@H](C)Oc3ccc(NC(=O)Nc4ccc(C(F)(F)F)cc4)cc3C(=O)N([C@H](C)CO)C[C@H]2C)cc1 | 53.9% (active)
59 | N#C[C@@H]1[C@@H](c2ccc(C#Cc3cccc(F)c3)cc2)[C@H](CO)N1C(=O)C1CCOCC1 | -36%
60 | CO[C@@H]1CN(C)C(=O)c2ccc(NC(=O)c3ccc(F)cc3)cc2OC[C@H](C)N(C)C[C@H]1C | 4.5%
61 | CC(=O)Nc1cccc(-c2ccnc3c2CC(C)(C(=O)NCc2ccco2)O3)c1 (stereo not drawn) | 47.3%
62 | COc1ccc(OC)c(Cc2nnc(CCC(=O)NC3CCCC3)o2)c1 | -17.8%
63 | C[C@@H]1CCCCO[C@@H](CN(C)Cc2ccncc2)[C@H](C)CN([C@H](C)CO)C(=O)c2cc(NC(=O)CCC(F)(F)F)ccc2O1 | -2.85%

Reference: PubChem BioAssay AID651661 (Broad Institute, 2012)
